The record followed here is PubChem BioAssay.

Test [1] can be described thus: antimalarial activity against Dd2 strain (AID 2302;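 active = growth inhibition above 50% at the single 2 µM test dose, taken to imply half-maximal potency below 2 µM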;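 note: 0% = DMSO untreated growth and 100% = chloroquine plus artemisinin killed control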). The following applies: P. falciparum Dd2 in RBCs, LDH growth readout, 72 h; at 2 µM; hits give high values.
Test [2] is described as follows: human hepatoma cell viability loss – ATP luminescence, cytotoxicity control for P. falciparum antimalarial project, primary screen (AID 2303;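 active = inhibition above 50%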;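 note: 0% = DMSO wells and 100% = digitonin-killed cells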). Conditions: HepG2 viability, 24-48 h, at 10 µM, hits give high values.
Test [3] has as its target L-lactate dehydrogenase (Plasmodium falciparum (isolate CDC / Honduras)) (UniProt Q27743). Nature of the test: PfLDH activity inhibition – cell lysate, 3D7 strain, counter-screen for P. falciparum growth inhibition project (AID 2304; call rule not given here;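 note: 0% = vehicle and 100% = reference inhibitor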). The following applies: P. falciparum 3D7 crude extract, LDH APAD/NBT absorbance; at 2 µM; hits give high values.
Test [4] can be described thus: inhibition of 3D7 malaria parasite growth – strain 3D7 (AID 2306; call rule not given here;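 note: 0% = DMSO wells and 100% = chloroquine plus artemisinin control wells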). Conditions: P. falciparum 3D7 erythrocytic growth, LDH absorbance, 72 h; at 2 µM; hits give high values.
Test [5] addresses Protein kinase 7 (PK7), Plasmodium falciparum 3D7 (PF3D7_0213400) (UniProt Q7YTF7). Nature of the test: inhibition of Plasmodium PK7 catalytic activity – biochemical, TCAMS antimalarial set, Kinase-Glo luminescence (AID 1159587; call rule not given here). Conditions: recombinant PfPK7, Kinase-Glo ATP depletion luminescence.
Another test deals with F380Y. Put plainly: BK channel mutant inhibitors and activators – cell-based, U2OS BacMam, thallium flux, beta subunits, selectivity assay, profiling panel (AID 1259406).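 Note: initial slope of Thallos dye fluorescence rise after thallium is added; log ratio against the mean of 0.3% DMSO vehicle wells on the same plate.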 Conditions: U2OS BacMam BK variants, at 30 µM.
The subject of another test is F380Y/beta1. The test is described as above. The following applies: U2OS BacMam BK variants, at 30 µM.
For another test, the system named is F380Y/beta2Delta. The description is as above. Conditions: U2OS BacMam BK variants, at 30 µM.
The next test deals with F380Y/beta4. The test is described as above. Conditions: U2OS BacMam BK variants, at 30 µM.
Test [6] addresses Calcium-activated potassium channel subunit alpha-1 (Homo sapiens) + Leucine-rich repeat-containing protein 26 (Homo sapiens) (UniProt Q12791+Q2I0M4). Described as above. Conditions: U2OS BacMam BK variants, F380Y/Slo1WT/gamma1, at 30 µM.
The next test concerns R275C. The description is as above. Conditions: U2OS BacMam BK variants, at 30 µM.
The test system of a further test is R275C/beta1. Described as above. The following applies: U2OS BacMam BK variants, at 30 µM.
For the next test, the system named is R275C/beta2Delta. The description is as above. The following applies: U2OS BacMam BK variants, at 30 µM.
The subject of another test is R275C/beta4. The description is as above. Conditions: U2OS BacMam BK variants, at 30 µM.
The next test has as its system R275C/Slo1WT/beta2. The test is described as above. Conditions: U2OS BacMam BK variants, at 30 µM.

Values without a mark were called inactive. The source made the active and inactive calls.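 Rule for the calls, unless noted: active = thallium flux through the channel raised or lowered by more than 3 SD from vehicle-only wells, actives on both sides; inactive = the rest.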

L-lactate dehydrogenase (Plasmodium falciparum (isolate CDC / Honduras)), sequence (Q27743 whole entry, looked up): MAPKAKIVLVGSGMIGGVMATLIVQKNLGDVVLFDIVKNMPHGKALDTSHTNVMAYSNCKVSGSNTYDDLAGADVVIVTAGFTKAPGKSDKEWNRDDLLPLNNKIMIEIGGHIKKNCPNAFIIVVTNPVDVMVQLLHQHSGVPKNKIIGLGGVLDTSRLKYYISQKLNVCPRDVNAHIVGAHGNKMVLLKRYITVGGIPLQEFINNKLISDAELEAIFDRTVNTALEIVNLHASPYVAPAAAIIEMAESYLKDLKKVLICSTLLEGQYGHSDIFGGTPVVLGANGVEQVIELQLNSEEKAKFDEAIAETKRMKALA
Calcium-activated potassium channel subunit alpha-1 (Homo sapiens) + Leucine-rich repeat-containing protein 26 (Homo sapiens), sequence (Q2I0M4 whole entry, looked up, one chain of several): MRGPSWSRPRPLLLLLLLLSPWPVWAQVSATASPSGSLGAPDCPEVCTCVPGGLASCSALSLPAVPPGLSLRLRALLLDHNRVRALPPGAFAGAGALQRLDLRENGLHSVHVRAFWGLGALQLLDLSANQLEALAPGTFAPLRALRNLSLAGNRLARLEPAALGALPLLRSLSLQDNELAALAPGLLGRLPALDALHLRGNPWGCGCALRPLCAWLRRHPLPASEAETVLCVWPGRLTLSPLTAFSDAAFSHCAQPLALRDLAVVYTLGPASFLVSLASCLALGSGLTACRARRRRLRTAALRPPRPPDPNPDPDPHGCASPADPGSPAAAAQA
Protein kinase 7 (PK7), Plasmodium falciparum 3D7 (PF3D7_0213400), sequence (Q7YTF7 1-343): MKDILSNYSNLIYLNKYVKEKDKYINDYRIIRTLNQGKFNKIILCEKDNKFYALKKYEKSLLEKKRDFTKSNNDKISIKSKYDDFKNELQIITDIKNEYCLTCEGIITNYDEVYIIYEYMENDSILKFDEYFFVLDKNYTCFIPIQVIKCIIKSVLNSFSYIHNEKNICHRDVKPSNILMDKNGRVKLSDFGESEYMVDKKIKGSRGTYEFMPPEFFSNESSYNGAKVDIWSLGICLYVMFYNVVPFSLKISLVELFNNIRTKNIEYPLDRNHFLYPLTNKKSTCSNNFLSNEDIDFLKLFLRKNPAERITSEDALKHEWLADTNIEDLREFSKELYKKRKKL

`CNC(=O)c1ccccc1Nc1nc(Nc2ccc(CCN3CCN(C)CC3)cc2)ncc1Cl`: the results for the growth inhibition in test [1] and in test [4] were 98% (active) and 97% (active), respectively. For the same compound, the inhibition was 76% (active) in test [2] and 5% in test [3]. In addition, the result in [5] was inactive.

As to `CS(=O)(=O)Cc1ccc(Nc2nccc(-c3c(-c4cccc(NC(=O)c5c(F)cccc5F)c4)nn4ccccc34)n2)cc1`, the growth inhibition in [1] was 75% (active); in test [4], 99% (active). For the same compound, the inhibition is 78% (active) in test [2] and 0% in test [3]. Besides, the result in test [5] was inactive.

As to `CCOC(=O)c1ccc(N2CCOCC2)c(N=Cc2cc(Cl)cc(Cl)c2O)c1`, the log fold change Tl+ flux was 0.0511 in the test with F380Y; 0.162 (active) in the test on F380Y/beta1; 0.0876 in the test with F380Y/beta2Delta; 0.0975 (active) in the test with F380Y/beta4; 0.0345 in [6]; -0.00571 with R275C. The log fold change Tl+ flux was 0.163 (active) with R275C/beta1, 0.0906 (active) in the test on R275C/beta2Delta, 0.128 (active) in the test with R275C/beta4 and 0.0153 in the test on R275C/Slo1WT/beta2.

`O=C(CCn1nc(-c2ccc(F)cc2)ccc1=O)NCc1ccccc1`: the log fold change Tl+ flux in the test on F380Y was 0.0369; in the test on F380Y/beta1 it was 0.0341; in the test with F380Y/beta2Delta, 0.06; in the test with F380Y/beta4, -0.00672; in [6] it was 0.0366; with R275C, 0.021. For the same compound, the log fold change Tl+ flux in the test on R275C/beta1 was 0.0385; in the test with R275C/beta2Delta, 0.0213; in the test with R275C/beta4, 0.037; in the test on R275C/Slo1WT/beta2, 0.000143.

Consider `CC(=O)OCC(OC(C)=O)C(OC(C)=O)C(OC(C)=O)C(C#N)OC(C)=O` (stereo not given), for which the log fold change Tl+ flux is 0.0435 with F380Y; -0.00373 in the test with F380Y/beta1; 0.0398 in the test on F380Y/beta2Delta; 0.0383 with F380Y/beta4; -0.00671 in [6]; -0.00122 in the test with R275C. Further, the log fold change Tl+ flux with R275C/beta1 was -0.0156; with R275C/beta2Delta it was 0.0587; in the test with R275C/beta4 it was -0.0186; in the test on R275C/Slo1WT/beta2, -0.0705.

For `CC1(C)CC(=O)N(c2cc(Cl)cc(Cl)c2)C(=O)C1`, the log fold change Tl+ flux with F380Y was 0.0251; with F380Y/beta1, 0.0345; with F380Y/beta2Delta it was 0.0195; in the test on F380Y/beta4, -0.021; in test [6], -0.00455; in the test with R275C, -0.0193. The log fold change Tl+ flux was 0.025 in the test on R275C/beta1, 0.032 in the test with R275C/beta2Delta, -0.0103 in the test on R275C/beta4 and -0.0488 with R275C/Slo1WT/beta2.

As to `O=C1c2cc(S(=O)(=O)O)ccc2CCC1S(=O)(=O)O` (stereo not given), the log fold change Tl+ flux was 0.0577 in the test with F380Y; 0.132 (active) with F380Y/beta1; 0.167 (active) with F380Y/beta2Delta; 0.0447 in the test on F380Y/beta4; -0.0209 in [6]; 0.0448 with R275C. The log fold change Tl+ flux is 0.0433 with R275C/beta1, 0.151 (active) in the test on R275C/beta2Delta, 0.0299 with R275C/beta4 and -0.0389 in the test on R275C/Slo1WT/beta2.

For `COc1cccc(C(=O)Nc2cc(F)c(Br)cc2F)c1`, the log fold change Tl+ flux is -0.0206 in the test on F380Y; -0.0212 with F380Y/beta1; -0.00467 in the test on F380Y/beta2Delta; -0.0131 in the test with F380Y/beta4; -0.0252 in [6]; -0.0759 in the test with R275C. For the same compound, the log fold change Tl+ flux with R275C/beta1 was -0.106; in the test with R275C/beta2Delta, -0.0756; in the test on R275C/beta4, -0.0731; in the test with R275C/Slo1WT/beta2, -0.0319.

For the compound `Cc1cc(C)c(C(=O)O)c(CC(C)(C)C(=O)O)c1`, the log fold change Tl+ flux with F380Y is 0.000395; in the test on F380Y/beta1 it was 0.016; in the test on F380Y/beta2Delta, -0.00135; with F380Y/beta4, -0.0155; in [6], 0.0359; in the test with R275C, 0.0232. Moreover, the log fold change Tl+ flux in the test with R275C/beta1 is -0.00597; in the test with R275C/beta2Delta it was 0.00899; in the test with R275C/beta4, -0.0125; in the test on R275C/Slo1WT/beta2, 0.0267.

As for `Cc1cc(Nc2ncc(C#N)c(Nc3ccccc3C(N)=O)n2)ccc1N1CCN(C)CC1`, the growth inhibition in [1] and in [4] was 94% (active) each time. Also, the inhibition in [2] was 99% (active); in test [3] it was 0%. The outcome in [5] was inactive.

As to `O=C(O)C(Cc1ccccc1[N+](=O)[O-])=NNc1ccccc1`, the log fold change Tl+ flux is 0.0136 in the test on F380Y; 0.0239 with F380Y/beta1; 0.0162 in the test on F380Y/beta2Delta; 0.0888 in the test with F380Y/beta4; 0.0895 in test [6]; 0.0387 in the test with R275C. Besides, the log fold change Tl+ flux in the test with R275C/beta1 is 0.0681; in the test on R275C/beta2Delta it was 0.0201; with R275C/beta4 it was 0.0231; in the test with R275C/Slo1WT/beta2, 0.00699.

`NC(CS(=O)(=O)Cc1ccco1)=NO`: the log fold change Tl+ flux in the test on F380Y is 0.0416; with F380Y/beta1, 0.0173; in the test on F380Y/beta2Delta, 0.00572; in the test on F380Y/beta4, 0.019; in test [6], -0.0714; in the test with R275C it was -0.017. In addition, the log fold change Tl+ flux in the test with R275C/beta1 was -0.00211; in the test on R275C/beta2Delta, -0.0186; with R275C/beta4 it was -0.0304; with R275C/Slo1WT/beta2, -0.0219.

For `CN1CCN(c2ccc(Nc3ncc(C#N)c(Nc4ccccc4C(N)=O)n3)cc2)CC1`, the growth inhibition in test [1] is 93% (active); in test [4], 92% (active). In addition, the results for the inhibition in [2] and in [3] were 43% and -1%, respectively. Besides, the result in test [5] was inactive.

In the case of `CC(c1cccc(Nc2nccc(-c3c(-c4cccc(NC(=O)c5c(F)cccc5F)c4)nn4ncccc34)n2)c1)S(C)(=O)=O` (stereo not given), the growth inhibition in test [1] and in test [4] was 98% (active) each time. The inhibition in test [2] is 79% (active); in [3] it was 4%. For the same compound, the outcome in test [5] was inactive.
